Compound activity (PubChem BioAssay)
Phagocyt inh: inhibitors of macrophage phagocytosis, primary screen, imaging, J774A.1 cells, IgG beads | J774A.1 macrophage IgG-bead phagocytosis | inhibition, % at 5 µM | hit rate 0.07% among 110,000 | AID 1029, 2008;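 active = inhibition above the mean of the plate negative controls plus 5 SD, cut at about 13% in these data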;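 also: phagocytic index as fraction of beads internalized from green versus red external bead signal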
S1P2 blocker: human S1P2 receptor antagonists, primary screen, cell-based; hit rate 0.21% among 97,000; cell-based S1P2 antagonist assay, inhibition at 5 uM; AID 736, 2007; inhibition, % at 5 µM; Sphingosine 1-phosphate receptor 2 (Homo sapiens), O95136; in the data active = inhibition above about 45%;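 also: CRE beta-lactamase reporter cells expressing human S1P2 stimulated with S1P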
GALR2 antag: GALR2 antagonists in receptor-expressing cells, primary screen. Galanin receptor type 2 (Homo sapiens), O43603. antagonist mode. inhibition, % at 4 µM. hit rate 0.39% among 140,000. AID 828, 2007;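 also: cells stimulated with galanin 1-16 at roughly its EC80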
Target sequence (O43603 whole entry, looked up): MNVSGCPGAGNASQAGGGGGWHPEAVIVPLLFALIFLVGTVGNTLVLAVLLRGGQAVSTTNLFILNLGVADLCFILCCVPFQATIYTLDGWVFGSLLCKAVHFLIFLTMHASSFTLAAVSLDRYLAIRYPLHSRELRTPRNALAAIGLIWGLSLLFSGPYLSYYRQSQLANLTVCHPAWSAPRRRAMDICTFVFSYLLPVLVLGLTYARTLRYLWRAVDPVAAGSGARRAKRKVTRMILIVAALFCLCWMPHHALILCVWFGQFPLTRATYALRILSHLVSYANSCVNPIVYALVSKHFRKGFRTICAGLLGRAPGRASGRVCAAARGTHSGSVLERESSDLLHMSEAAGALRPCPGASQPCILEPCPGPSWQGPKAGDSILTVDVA
S1P2 agonist: S1P2 receptor agonists, primary screen, cell-based | Sphingosine 1-phosphate receptor 2 (Homo sapiens), O95136 | S1P2-expressing cell line, agonist reporter read-out | activation, % at 4.5 µM | hit rate 0.46% among 97,000 | AID 729, 2007; in the data active = activation above about 16%
GALR2 agonist: GALR2 receptor agonists, primary screen, cell-based | Galanin receptor type 2 (Homo sapiens), O43603 | GALR2-expressing cells, agonist activation read-out | activation, % (test concentration not listed) | hit rate 0.48% among 140,000; in the data active = activation above about 5%, passing the limit was not always enough
GALR2 ag confirm: GALR2 agonists, retest of hits, confirmation, cell-based; activation, % at 5.6 µM; shares compounds with GALR2 agonist; hit rate 10% among 460; GALR2-expressing cells, agonist activation; AID 864, 2007; in the data active = activation above about 8.4%
BLA act counter: activators of NFAT-driven beta-lactamase reporter, confirmation, counter-screen for GALR2 agonist project, CHO NFAT-bla cells, FRET readout | shares compounds with GALR2 agonist | AID 865, 2007 | hit rate 10% among 460 | activation, % at 5.6 µM | beta-lactamase FRET activation;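 active = activation above the screen-wide mean activation plus 3 SD, cut at about 8% in these data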
GALR2 blk conf: GALR2 antagonists, retest of hits, confirmation, cell-based; shares compounds with GALR2 antag; hit rate 60% among 480; GALR2-expressing cells, antagonist mode, inhibition; inhibition, % at 4 µM;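 also: cells stimulated with galanin at about its EC80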
BLA inh counter: inhibitors of NFAT-driven beta-lactamase reporter, confirmation, counter-screen for GALR2 antagonist project, CHO NFAT-bla cells, FRET readout; thapsigargin-stimulated; hit rate 36% among 480; inhibition, % at 4.2 µM; shares compounds with GALR2 antag;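 active = inhibition above the mean inhibition across tested compounds plus 3 SD, cut at about 27% in these data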
A number is an active result; i = inactive; nt = not tested or not shown; ! = repeats disagree. The list is not random: actives were taken first. Their share in the collection is about 1.3%. Rule as the data show it, unless noted: active = inhibition above about 27%; inactive = the rest.

SMILES | Phagocyt inh | S1P2 blocker | GALR2 antag | S1P2 agonist | GALR2 agonist | GALR2 blk conf | BLA inh counter | others
CC1=C/C(=N\OS(=O)(=O)c2ccccc2)C(C(C)C)=CC1=O | i | nt | 47 | nt | 9.6 | 52 | 29 | GALR2 ag confirm=11;BLA act counter=i
Cc1ccc(C)c(NC(=S)NC(NC(=O)N(C)C)C(Cl)(Cl)Cl)c1 (stereo not given) | i | i | i | i | i | nt | nt
O=C(OCn1ncc(Br)c(Br)c1=O)c1ccccc1Cl | i | 51 | 79 | i | i | 95 | 97
N#Cc1cc(Oc2cccc3cccnc23)c(-n2nnc3ccccc32)cc1C#N | i | i | 39 | i | i | i | i
N#CC1=C(N)N(c2ncn[nH]2)C2=C(C(=O)CCC2)C1c1ccc(F)cc1 (stereo not given) | i | nt | i | nt | i | nt | nt
Cc1sc2ncnc(NCCc3ccc(S(N)(=O)=O)cc3)c2c1C | i | 63 | 37 | i | i | 47 | i
CCCCC(=O)Nc1cc(C(=O)NCCc2ccccc2)ccc1Cl | nt | i | i | i | i | nt | nt
Cc1nc(N2CCN(Cc3nc4ccccc4[nH]3)CC2)c2oc3ccccc3c2n1 | i | i | i | i | i | nt | nt
O=S(=O)(Nc1cc(Sc2cccc3cccnc23)c(O)c2ccccc12)c1ccccc1 | i | nt | 31 | nt | i | i | i
CC1(C)CC(CC(=O)NC(=S)Nc2ccc([N+](=O)[O-])cc2)C(=O)O1 (stereo not given) | nt | i | i | i | i | nt | nt
Fc1ccc(SCCc2ccncc2)cc1 | i | i | 32! | i | i | i | i
Cc1cc(C(=O)OCC(=O)Nc2ccccc2[N+](=O)[O-])c2ccccc2n1 | i | nt | 40 | nt | i | i | i
CCC1C/C(=C\c2cccnc2)C(=O)/C(=C/c2cccnc2)C1 (stereo not given) | i | nt | 36 | nt | i | 46 | i
Cc1cc(/C=N/n2cnnc2)c(C)n1-c1ccc(OCc2ccc(Cl)cc2)cc1 | i | 77 | 45 | i | i | 40 | i
O=C1Nc2ccccc2/C1=C/C(=O)c1cccs1 | nt | i | 27 | i | i | 30 | i
Cc1ccc(S(=O)(=O)/N=C2/C=C(Sc3ncn[nH]3)C(=O)c3ccccc32)c(C)c1 | i | nt | 27 | nt | i | i | i
Cc1c2c(nc3ccccc13)OCC2 | nt | nt | i | nt | i | nt | nt
Cc1ccc(Cl)c(NC(=O)COC(=O)c2ccccc2C(=O)c2ccc(Cl)c([N+](=O)[O-])c2)c1Cl | i | nt | 69 | nt | i | 80 | 71
O=C(CN(Cc1ccccc1)C(=O)c1cccc([N+](=O)[O-])c1)Nc1c(Cl)cc(Cl)cc1Cl | i | nt | i | nt | i | nt | nt
O=[N+]([O-])c1ccccc1S(=O)(=O)n1nnc2ccccc21 | nt | nt | i | nt | i | nt | nt
Cc1ccc2nsnc2c1NC(=O)c1ccc2c(c1)OCCO2 | i | i | 38 | i | i | i | i
O=[N+]([O-])c1ccc(N/N=C/c2c[nH]c3ccccc23)cc1 | nt | i | 36 | i | i | i | 30
CCN(CC)S(=O)(=O)c1ccc(O)c(NS(=O)(=O)c2ccccc2F)c1 | i | nt | i | nt | i | nt | nt
O=c1c(Cl)c(Cl)cnn1Cc1ccccc1Cl | i | nt | 63 | nt | i | 64 | 61
COc1coc(C(O)CN)cc1=O (stereo not given) | i | nt | i | nt | i | nt | nt
SMILES | Phagocyt inh | S1P2 blocker | GALR2 antag | S1P2 agonist | GALR2 agonist | GALR2 blk conf | BLA inh counter | others
O=C(COc1ccc(Cl)cc1Cl)NC(=O)N1CCCCC1 | i | i | i | i | i | nt | nt
c1ccc(-n2nnnc2Oc2cccc3cccnc23)cc1 | i | i | i | i | i | nt | nt
Clc1cccc(Cl)c1/C=C/c1nc2ccccc2[nH]1 | i | i | 27 | i | i | 29 | i
CCN(CC)CC(=O)N1c2ccccc2Sc2ccc(Cl)cc21 | nt | i | 29 | i | i | i | i
COc1ccc(COc2cc(-c3cccc(OC)c3)nc3ccc(NC(=O)c4ccc(N(C)C)cc4)cc23)cc1 | nt | nt | 27 | nt | i | i | i
Cc1nnc(SCC(=O)Nc2cccc(S(=O)(=O)N(C)c3ccccc3)c2)s1 | i | nt | 32 | nt | i | 35 | i
O=c1c(Cl)c(Cl)cnn1-c1ccccc1 | i | nt | 88 | nt | i | 92 | 78
O=c1c(Cl)c(N/N=C/c2ccc(Cl)cc2)cnn1-c1ccccc1 | i | nt | i | nt | i | nt | nt
Cc1cc(C(F)(F)F)nn1Cc1n[nH]c(=S)n1-c1ccc(F)cc1 | i | nt | 63 | nt | i | i | i
COC(=O)c1c(-c2ccccc2)csc1NC(=O)c1c(-c2ccccc2)noc1C | i | nt | i | nt | i | nt | nt
CC(=O)NCN1CCN(CNC(C)=O)CC1 | i | i | i | i | i | nt | nt | GALR2 ag confirm=i;BLA act counter=i
O=C1c2ccccc2C(=O)N1CC(O)CNc1ccc(Br)cc1 (stereo not given) | i | nt | i | nt | i | nt | nt
CCCCNC(=O)COC(=O)c1cc(C)nc2ccccc12 | i | i | i | i | i | nt | nt
CCc1nc(SCC(=O)Nc2ccc3c(c2)OCCO3)c2oc3ccccc3c2n1 | nt | i | i | i | i | nt | nt
CCOc1ccccc1NC(=O)C1=C(C)NC(=S)NC1c1cccs1 (stereo not given) | i | nt | i | nt | i | nt | nt
CC1(C)CC(=O)C(C=Nc2ccc(O)cc2)=C(O)C1 | i | i | i | i | i | nt | nt
C=CCSc1nc2ccccc2n1C(=O)/C=C/c1ccc(OC)c(OC)c1 | nt | i | i | i | i | nt | nt
CCCCNC(=O)COC(=O)c1c2c(nc3ccccc13)/C(=C/c1cccs1)CC2 | i | nt | 27 | nt | 8.0 | 41 | 51
CCS(=O)(=O)c1c([N+](=O)[O-])ncn1C | i | nt | 28 | nt | i | i | i
CNC(=O)NC(=O)C(C)OC(=O)c1c2c(nc3ccccc13)/C(=C/c1cccs1)CC2 (stereo not given) | i | nt | 49 | nt | 6.6 | 41 | 48
CCCC(c1nnnn1Cc1ccco1)N1CCN(C2CCCC2)CC1 (stereo not given) | i | nt | 69 | nt | i | i | 27
O=C(NNS(=O)(=O)c1ccc(Cl)cc1)c1ccc(S(=O)(=O)N2CCCCC2)cc1 | i | nt | i | nt | i | nt | nt
O=C(c1ccc(S(=O)(=O)c2ccc(F)cc2)c([N+](=O)[O-])c1)N1CCCCCC1 | i | nt | 31 | nt | i | 37 | i
O=C(Nc1ccccc1)OC1CCS(=O)(=O)C1 (stereo not given) | i | nt | i | nt | i | nt | nt
Brc1ccc(-c2ccc(/C=N/Nc3nc4ccccc4[nH]3)o2)cc1 | i | nt | 29 | nt | 23 | i | i | GALR2 ag confirm=9.5;BLA act counter=17
CC1CCN(c2ccccc2NC(=S)NC(=O)c2ccc(-c3cccc([N+](=O)[O-])c3)o2)CC1 | i | i | i | i | 21 | nt | nt | GALR2 ag confirm=i;BLA act counter=i
